# Results taken from publication PMC7862700, “An all-to-all approach to the identification of sequence-specific readers for epigenetic DNA modifications on cytosine”.
# How the values were obtained:
# Test in all cases: DAPPL (digital affinity profiling via proximity ligation, sequencing); 10 mM Tris-HCl pH 7.5, 50 mM NaCl, 1 mM DTT, 4% glycerol, room temperature, 30 min; GST-TFs on glutathione beads, 16-mer random dsDNA library, 0.1% formaldehyde crosslink after washing; high values mean tight binding
# [1] = target: T1, FLI1 (Homo sapiens, UniProt Q01543 1-452); conditions: protein: recombinant; tags: N-terminal GST; dsDNA, one strand shown
# T1 sequence: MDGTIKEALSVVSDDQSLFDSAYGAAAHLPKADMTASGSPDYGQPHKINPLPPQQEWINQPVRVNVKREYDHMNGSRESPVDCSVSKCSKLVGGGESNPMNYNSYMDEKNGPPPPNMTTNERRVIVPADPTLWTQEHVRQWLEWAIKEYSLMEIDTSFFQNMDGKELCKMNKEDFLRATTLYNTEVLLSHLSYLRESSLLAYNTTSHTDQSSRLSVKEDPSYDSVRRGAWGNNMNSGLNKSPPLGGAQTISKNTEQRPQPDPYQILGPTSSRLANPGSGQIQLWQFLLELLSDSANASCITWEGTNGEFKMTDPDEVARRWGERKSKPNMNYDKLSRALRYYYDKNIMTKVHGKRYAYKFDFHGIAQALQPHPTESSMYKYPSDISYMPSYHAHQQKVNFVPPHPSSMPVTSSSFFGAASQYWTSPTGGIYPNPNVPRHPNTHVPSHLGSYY
# How it was run: (§1)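 Beads coated with glutathione captured GST-fused human transcription factors that had been expressed in yeast, and the factors were then given DNA barcodes and pooled with a tag-only sample. The pools were incubated with 200 nmole of a random double-stranded 16-mer DNA library in Tris/NaCl/DTT/glycerol buffer for 30 min at room temperature, washed, crosslinked with 0.1% formaldehyde and proximity-ligated with BsaI/T4 ligase at 37 °C for 1 h. PCR amplification and Illumina NextSeq500 sequencing came last. Binding signal is each hexamer's read frequency for a factor divided by its frequency for the tag-only sample.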
# [2] = target: T2, ELK1 (Homo sapiens, UniProt P19419 1-428); conditions: protein: recombinant; tags: N-terminal GST; dsDNA, one strand shown
# T2 sequence: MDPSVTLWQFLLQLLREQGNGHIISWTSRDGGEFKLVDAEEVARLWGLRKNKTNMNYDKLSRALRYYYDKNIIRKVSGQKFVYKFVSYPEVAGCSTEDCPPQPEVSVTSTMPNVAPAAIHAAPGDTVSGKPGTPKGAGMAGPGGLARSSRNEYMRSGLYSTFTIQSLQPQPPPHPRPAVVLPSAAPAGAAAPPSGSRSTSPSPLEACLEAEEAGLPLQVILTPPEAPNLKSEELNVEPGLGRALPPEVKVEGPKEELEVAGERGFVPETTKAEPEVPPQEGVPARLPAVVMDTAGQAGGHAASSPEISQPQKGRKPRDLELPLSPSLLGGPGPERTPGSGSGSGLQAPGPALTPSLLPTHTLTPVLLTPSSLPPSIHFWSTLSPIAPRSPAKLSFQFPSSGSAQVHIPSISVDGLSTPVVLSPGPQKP
# How it was run: as §1
# [3] = target: T3, GABPA (Homo sapiens, UniProt Q06546 1-454); conditions: protein: recombinant; tags: N-terminal GST; dsDNA, one strand shown
# T3 sequence: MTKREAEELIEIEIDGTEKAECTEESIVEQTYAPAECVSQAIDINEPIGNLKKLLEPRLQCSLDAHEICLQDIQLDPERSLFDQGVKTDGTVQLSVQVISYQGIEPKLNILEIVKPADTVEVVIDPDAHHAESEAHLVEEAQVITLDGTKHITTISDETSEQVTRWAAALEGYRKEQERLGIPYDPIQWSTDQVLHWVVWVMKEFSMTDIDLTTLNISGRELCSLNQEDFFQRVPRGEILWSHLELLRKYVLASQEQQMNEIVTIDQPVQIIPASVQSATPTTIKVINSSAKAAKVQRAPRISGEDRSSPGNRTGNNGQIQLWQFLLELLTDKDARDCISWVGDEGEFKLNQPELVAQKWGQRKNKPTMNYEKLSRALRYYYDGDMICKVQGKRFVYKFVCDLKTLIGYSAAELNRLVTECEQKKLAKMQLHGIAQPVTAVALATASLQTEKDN
# How it was run: as §1
# [4] = target: T4, ERG (Homo sapiens, UniProt P11308 1-479); conditions: protein: recombinant; tags: N-terminal GST; dsDNA, one strand shown
# T4 sequence: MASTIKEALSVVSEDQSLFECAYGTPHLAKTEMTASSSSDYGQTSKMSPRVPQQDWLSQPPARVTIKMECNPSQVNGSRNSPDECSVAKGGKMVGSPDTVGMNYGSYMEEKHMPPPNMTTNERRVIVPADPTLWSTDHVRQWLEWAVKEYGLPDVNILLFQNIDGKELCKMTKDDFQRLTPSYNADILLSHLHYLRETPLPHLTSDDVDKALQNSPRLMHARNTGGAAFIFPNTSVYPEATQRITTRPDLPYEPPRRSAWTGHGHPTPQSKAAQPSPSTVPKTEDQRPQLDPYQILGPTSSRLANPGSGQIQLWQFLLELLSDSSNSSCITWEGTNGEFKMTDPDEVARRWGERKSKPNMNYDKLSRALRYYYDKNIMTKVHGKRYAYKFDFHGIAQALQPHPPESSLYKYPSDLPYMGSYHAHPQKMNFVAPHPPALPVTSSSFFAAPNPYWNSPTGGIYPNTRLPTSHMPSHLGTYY
# How it was run: as §1
# [5] = target: ELF1 (Homo sapiens, UniProt P32519 1-619); conditions: protein: recombinant; tags: N-terminal GST; dsDNA, one strand shown
# ELF1, sequence (P32519 whole entry): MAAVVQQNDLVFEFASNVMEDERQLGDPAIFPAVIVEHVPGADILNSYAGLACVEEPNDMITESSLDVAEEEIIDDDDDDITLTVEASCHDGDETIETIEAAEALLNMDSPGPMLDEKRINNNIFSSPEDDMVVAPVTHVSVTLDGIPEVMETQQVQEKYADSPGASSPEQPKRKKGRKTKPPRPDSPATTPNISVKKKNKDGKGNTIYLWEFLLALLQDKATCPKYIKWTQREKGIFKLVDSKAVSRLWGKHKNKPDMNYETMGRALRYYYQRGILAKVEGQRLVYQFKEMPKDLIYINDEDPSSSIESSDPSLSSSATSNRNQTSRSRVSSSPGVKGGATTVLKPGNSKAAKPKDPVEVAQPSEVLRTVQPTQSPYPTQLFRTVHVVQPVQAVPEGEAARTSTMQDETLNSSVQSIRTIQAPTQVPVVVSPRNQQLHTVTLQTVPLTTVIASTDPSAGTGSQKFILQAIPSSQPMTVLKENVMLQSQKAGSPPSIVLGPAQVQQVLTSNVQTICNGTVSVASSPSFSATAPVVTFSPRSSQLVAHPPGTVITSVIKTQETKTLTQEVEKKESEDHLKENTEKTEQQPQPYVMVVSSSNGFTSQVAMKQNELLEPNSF
# How it was run: as §1
# [6] = target: T5, EHF (Homo sapiens, UniProt Q9NZC4 1-300); conditions: protein: recombinant; tags: N-terminal GST; dsDNA, one strand shown
# T5 sequence: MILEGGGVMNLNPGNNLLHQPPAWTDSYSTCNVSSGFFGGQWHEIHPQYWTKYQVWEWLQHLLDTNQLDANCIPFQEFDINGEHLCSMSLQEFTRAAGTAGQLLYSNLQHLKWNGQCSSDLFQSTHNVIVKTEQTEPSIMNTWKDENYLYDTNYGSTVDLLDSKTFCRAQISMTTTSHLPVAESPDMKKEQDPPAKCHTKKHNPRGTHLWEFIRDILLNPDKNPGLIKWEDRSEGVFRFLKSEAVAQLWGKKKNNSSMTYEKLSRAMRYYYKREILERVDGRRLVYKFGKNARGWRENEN
# How it was run: as §1
# [7] = target: SPI1 (Homo sapiens, UniProt P17947 1-270); conditions: protein: recombinant; tags: N-terminal GST; dsDNA, one strand shown
# How it was run: as §1
# [8] = target: SPIB (Homo sapiens, UniProt Q01892 1-262); conditions: protein: recombinant; tags: N-terminal GST; dsDNA, one strand shown
# SPIB, sequence (Q01892 whole entry): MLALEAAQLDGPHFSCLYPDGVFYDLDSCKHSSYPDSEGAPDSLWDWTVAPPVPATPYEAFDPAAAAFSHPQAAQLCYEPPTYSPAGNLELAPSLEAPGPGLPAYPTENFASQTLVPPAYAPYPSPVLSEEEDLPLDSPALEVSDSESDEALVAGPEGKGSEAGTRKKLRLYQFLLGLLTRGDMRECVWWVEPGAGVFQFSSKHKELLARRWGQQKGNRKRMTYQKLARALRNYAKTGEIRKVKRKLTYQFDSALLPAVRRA
# How it was run: as §1
# [9] = target: T6, ELK3 (Homo sapiens, UniProt P41970 1-407); conditions: protein: recombinant; tags: N-terminal GST; dsDNA, one strand shown
# T6 sequence: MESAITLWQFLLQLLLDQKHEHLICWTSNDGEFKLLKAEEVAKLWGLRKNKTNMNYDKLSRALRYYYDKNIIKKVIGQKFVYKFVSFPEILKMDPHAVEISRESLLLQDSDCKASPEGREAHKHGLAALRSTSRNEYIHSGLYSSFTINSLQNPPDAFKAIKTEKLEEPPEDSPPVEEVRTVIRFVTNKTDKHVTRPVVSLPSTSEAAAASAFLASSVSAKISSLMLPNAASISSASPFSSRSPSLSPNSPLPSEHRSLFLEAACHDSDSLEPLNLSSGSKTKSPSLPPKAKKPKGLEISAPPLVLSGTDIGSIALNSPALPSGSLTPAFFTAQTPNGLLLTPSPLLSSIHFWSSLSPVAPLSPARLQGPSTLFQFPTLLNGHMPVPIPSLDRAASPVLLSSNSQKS
# How it was run: as §1
# [10] = target: T7, FEV (Homo sapiens, UniProt Q99581 1-238); conditions: protein: recombinant; tags: N-terminal GST; dsDNA, one strand shown
# T7 sequence: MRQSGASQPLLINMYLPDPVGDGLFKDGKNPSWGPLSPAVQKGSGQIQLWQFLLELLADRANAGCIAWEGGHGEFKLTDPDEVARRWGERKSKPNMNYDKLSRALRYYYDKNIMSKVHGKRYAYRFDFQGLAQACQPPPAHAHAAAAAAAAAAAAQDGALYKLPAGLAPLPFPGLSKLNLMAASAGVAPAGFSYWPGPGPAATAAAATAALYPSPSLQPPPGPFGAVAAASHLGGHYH
# How it was run: as §1
# [11] = target: ETV5 (Homo sapiens, UniProt P41161 1-510); conditions: protein: recombinant; tags: N-terminal GST; dsDNA, one strand shown
# ETV5, sequence (P41161 whole entry): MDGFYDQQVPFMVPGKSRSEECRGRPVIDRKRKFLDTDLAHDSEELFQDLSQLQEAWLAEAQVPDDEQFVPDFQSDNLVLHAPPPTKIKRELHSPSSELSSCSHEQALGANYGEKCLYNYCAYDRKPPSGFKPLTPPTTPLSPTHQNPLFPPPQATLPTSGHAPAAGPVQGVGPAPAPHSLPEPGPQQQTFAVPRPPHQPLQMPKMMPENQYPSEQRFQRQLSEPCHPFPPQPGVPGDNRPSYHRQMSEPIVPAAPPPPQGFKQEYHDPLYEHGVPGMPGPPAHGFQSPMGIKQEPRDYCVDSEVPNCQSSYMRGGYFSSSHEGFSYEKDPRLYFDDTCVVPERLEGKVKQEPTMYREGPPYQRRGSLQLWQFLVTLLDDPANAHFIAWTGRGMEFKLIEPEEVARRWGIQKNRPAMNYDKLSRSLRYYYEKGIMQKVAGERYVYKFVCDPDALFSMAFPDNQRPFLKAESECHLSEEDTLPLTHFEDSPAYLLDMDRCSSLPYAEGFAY
# How it was run: as §1
# [12] = target: HSF1 (Homo sapiens, UniProt Q00613 1-529); conditions: protein: recombinant; tags: N-terminal GST; chain copies: 3; dsDNA, one strand shown
# HSF1, sequence (Q00613 whole entry): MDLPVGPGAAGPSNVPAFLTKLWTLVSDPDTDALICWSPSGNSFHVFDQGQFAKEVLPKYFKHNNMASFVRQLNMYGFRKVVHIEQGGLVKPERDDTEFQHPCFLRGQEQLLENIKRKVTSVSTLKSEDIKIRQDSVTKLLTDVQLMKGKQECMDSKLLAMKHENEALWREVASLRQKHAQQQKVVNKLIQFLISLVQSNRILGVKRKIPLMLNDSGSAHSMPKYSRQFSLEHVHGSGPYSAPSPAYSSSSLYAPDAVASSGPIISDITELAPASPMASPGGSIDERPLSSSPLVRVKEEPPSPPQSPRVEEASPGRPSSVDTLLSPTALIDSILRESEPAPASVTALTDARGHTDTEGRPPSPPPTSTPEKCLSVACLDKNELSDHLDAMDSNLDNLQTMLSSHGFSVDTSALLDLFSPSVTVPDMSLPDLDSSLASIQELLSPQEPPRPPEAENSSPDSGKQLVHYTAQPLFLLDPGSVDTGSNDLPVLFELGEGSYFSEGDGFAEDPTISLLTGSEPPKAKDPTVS
# How it was run: as §1
# [13] = target: T8, SPIC (Homo sapiens, UniProt Q8N5J4 1-248); conditions: protein: recombinant; tags: N-terminal GST; dsDNA, one strand shown
# T8 sequence: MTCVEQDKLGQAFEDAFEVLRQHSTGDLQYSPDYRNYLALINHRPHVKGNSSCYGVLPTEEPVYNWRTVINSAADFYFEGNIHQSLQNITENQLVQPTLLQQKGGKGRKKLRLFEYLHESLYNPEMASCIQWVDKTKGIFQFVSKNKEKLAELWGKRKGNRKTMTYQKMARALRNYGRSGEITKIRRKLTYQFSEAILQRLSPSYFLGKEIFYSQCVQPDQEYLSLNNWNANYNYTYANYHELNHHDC
# How it was run: as §1
# [14] = target: ELF4 (Homo sapiens, UniProt Q99607 1-663); conditions: protein: recombinant; tags: N-terminal GST; dsDNA, one strand shown
# ELF4, sequence (Q99607 whole entry): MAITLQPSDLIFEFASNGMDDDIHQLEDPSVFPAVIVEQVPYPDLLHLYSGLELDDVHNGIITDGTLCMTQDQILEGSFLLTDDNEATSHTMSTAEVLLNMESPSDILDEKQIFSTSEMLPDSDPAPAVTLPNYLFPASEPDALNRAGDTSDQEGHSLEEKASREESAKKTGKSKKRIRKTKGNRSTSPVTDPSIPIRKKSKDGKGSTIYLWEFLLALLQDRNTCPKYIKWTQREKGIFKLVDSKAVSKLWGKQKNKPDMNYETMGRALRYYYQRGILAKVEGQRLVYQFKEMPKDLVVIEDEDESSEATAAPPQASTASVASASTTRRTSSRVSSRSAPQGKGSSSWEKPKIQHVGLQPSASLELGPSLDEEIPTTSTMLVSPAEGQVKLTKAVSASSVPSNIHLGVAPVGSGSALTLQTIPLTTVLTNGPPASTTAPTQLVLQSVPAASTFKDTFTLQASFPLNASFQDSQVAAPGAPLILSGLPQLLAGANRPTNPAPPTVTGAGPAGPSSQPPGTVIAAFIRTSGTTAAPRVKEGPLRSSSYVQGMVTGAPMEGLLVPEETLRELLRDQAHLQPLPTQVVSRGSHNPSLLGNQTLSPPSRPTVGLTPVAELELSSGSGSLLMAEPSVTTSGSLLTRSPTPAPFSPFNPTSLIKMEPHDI
# How it was run: as §1
# [15] = target: T9, ELK4 (Homo sapiens, UniProt P28324-2 1-405); conditions: protein: recombinant; tags: N-terminal GST; dsDNA, one strand shown
# T9 sequence: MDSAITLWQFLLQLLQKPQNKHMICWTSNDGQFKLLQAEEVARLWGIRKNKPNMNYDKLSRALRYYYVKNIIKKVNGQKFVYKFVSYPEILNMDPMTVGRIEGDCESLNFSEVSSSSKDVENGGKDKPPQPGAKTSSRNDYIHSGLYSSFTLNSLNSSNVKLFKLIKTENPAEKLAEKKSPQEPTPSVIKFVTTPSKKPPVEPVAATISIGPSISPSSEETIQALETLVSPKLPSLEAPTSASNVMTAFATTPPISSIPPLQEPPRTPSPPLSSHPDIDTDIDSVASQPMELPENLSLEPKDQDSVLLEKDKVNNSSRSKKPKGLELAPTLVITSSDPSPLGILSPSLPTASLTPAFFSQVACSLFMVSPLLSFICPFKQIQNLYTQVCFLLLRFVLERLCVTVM
# How it was run: as §1
# [16] = target: T10, ETV2 (Homo sapiens, UniProt O00321 1-342); conditions: protein: recombinant; tags: N-terminal GST; dsDNA, one strand shown
# T10 sequence: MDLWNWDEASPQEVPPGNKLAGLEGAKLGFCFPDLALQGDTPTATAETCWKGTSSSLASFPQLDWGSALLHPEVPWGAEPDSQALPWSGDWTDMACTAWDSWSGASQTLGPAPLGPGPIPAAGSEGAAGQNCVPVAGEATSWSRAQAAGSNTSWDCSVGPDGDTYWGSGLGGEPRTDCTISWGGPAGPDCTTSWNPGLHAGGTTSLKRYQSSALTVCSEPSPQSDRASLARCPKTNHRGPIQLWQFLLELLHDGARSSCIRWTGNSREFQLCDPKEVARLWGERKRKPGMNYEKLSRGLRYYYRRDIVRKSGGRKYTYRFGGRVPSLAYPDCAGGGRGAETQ
# How it was run: as §1
# [17] = target: T11, ELF3 (Homo sapiens, UniProt P78545 1-371); conditions: protein: recombinant; tags: N-terminal GST; dsDNA, one strand shown
# T11 sequence: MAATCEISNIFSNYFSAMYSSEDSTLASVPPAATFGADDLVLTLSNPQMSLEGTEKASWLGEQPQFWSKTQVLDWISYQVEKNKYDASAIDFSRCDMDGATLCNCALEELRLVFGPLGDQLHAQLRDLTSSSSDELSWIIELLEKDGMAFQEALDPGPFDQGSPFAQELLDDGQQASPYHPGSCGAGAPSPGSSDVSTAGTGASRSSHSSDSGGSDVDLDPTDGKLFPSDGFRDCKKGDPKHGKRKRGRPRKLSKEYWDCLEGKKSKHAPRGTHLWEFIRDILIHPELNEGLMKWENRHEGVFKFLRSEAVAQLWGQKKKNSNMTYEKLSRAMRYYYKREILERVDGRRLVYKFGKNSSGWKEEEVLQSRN
# How it was run: as §1
# [18] = target: CRX (Homo sapiens, UniProt O43186 1-299); conditions: protein: recombinant; tags: N-terminal GST; dsDNA, one strand shown
# CRX, sequence (O43186 whole entry): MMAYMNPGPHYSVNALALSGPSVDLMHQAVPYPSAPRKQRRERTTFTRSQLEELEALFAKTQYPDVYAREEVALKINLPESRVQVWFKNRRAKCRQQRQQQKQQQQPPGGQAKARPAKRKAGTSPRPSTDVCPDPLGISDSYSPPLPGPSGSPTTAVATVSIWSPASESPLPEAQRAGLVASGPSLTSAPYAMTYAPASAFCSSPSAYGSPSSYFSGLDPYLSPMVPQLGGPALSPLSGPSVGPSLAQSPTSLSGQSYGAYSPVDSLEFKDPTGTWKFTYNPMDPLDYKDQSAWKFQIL
# How it was run: as §1
# [19] = target: ETV1 (Homo sapiens, UniProt P50549 1-477); conditions: protein: recombinant; tags: N-terminal GST; dsDNA, one strand shown
# ETV1, sequence (P50549 whole entry): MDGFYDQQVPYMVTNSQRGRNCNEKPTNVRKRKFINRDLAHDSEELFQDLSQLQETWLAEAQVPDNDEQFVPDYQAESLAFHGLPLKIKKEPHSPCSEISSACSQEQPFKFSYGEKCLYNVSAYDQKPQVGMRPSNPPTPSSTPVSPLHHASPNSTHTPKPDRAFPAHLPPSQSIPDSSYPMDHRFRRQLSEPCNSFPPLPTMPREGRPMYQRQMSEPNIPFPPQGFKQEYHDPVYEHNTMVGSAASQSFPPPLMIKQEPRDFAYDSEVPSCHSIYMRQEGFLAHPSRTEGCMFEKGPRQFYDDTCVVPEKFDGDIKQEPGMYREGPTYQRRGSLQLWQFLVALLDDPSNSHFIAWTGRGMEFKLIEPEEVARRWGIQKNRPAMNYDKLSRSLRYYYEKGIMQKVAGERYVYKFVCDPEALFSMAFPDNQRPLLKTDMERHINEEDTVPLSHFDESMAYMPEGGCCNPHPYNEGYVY
# How it was run: as §1
sequence,measurement,setting,value
ATTTTG,binding signal,[1],"1.19 fold enrichment (6-mer frequency, TF over GST control)"
same,binding signal,[2],"1.25 fold enrichment (6-mer frequency, TF over GST control)"
same,binding signal,[3],"1.33 fold enrichment (6-mer frequency, TF over GST control)"
same,binding signal,[4],"1.2 fold enrichment (6-mer frequency, TF over GST control)"
same,binding signal,[5],"1.28 fold enrichment (6-mer frequency, TF over GST control)"
same,binding signal,[6],"1.3 fold enrichment (6-mer frequency, TF over GST control)"
same,binding signal,[7],"1.31 fold enrichment (6-mer frequency, TF over GST control)"
same,binding signal,[8],"1.28 fold enrichment (6-mer frequency, TF over GST control)"
same,binding signal,[9],"1.14 fold enrichment (6-mer frequency, TF over GST control)"
same,binding signal,[10],"1.15 fold enrichment (6-mer frequency, TF over GST control)"
same,binding signal,[11],"1.28 fold enrichment (6-mer frequency, TF over GST control)"
same,binding signal,[12],"1.28 fold enrichment (6-mer frequency, TF over GST control)"
same,binding signal,[13],"1.09 fold enrichment (6-mer frequency, TF over GST control)"
same,binding signal,[14],"1.25 fold enrichment (6-mer frequency, TF over GST control)"
same,binding signal,[15],"1.31 fold enrichment (6-mer frequency, TF over GST control)"
same,binding signal,[16],"1.33 fold enrichment (6-mer frequency, TF over GST control)"
same,binding signal,[17],"1.31 fold enrichment (6-mer frequency, TF over GST control)"
same,binding signal,[18],"1.32 fold enrichment (6-mer frequency, TF over GST control)"
same,binding signal,[19],"1.31 fold enrichment (6-mer frequency, TF over GST control)"
